{
  "source": "PubChem BioAssay",
  "data": [
    {"biological_target": "Torsin-1A (Homo sapiens) (UniProt O14656)", "sequence (O14656 whole entry, looked up)": "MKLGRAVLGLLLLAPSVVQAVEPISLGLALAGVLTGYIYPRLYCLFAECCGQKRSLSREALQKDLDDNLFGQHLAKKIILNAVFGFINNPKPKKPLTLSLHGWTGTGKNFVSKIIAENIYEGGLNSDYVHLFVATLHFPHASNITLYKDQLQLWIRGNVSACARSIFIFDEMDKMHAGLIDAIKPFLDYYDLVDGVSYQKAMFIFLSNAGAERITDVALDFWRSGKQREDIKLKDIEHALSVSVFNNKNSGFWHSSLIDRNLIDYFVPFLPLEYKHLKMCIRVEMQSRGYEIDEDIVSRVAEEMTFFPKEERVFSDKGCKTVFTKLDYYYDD", "experiment": "torsin A binders from cell lysate, primary screen, small-molecule microarray, wild-type, 635/667 nm (AID 1149)", "details": "COS7 hTOR1A-WT lysate, 635 nm fluorescence, higher = more signal", "values": [
      {"smiles": "COc1ccc(C(=O)Nc2cccc(CN3C(=O)[C@]4(O[C@H](CCn5cc([C@H](O)c6ccccc6)nn5)[C@@H]([Si](C)(C)c5ccc(OC)cc5)[C@@H]4C)c4ccccc43)c2)cc1", "composite z-score": 0.0107},
      {"smiles": "COCCOC(=O)N1C(=O)[C@@]2(c3cc(C#CC4=CCCCC4)ccc31)[C@H](C(=O)N1CCCCCCC1)[C@H]1C(=O)O[C@H](c3ccccc3)[C@H](c3ccccc3)N1[C@@H]2c1ccc(OCCO)cc1", "composite z-score": 1.04},
      {"smiles": "C=C(CCCC)/C(=C/C[C@H](OC(C)=O)c1ccc(OCCO)cc1)c1cc(C(=O)OC)ccc1OC", "composite z-score": -0.453},
      {"smiles": "COc1ccc([Si](C)(C)[C@H]2[C@H](CC(=O)N3CCC[C@H]3CO)O[C@@]3(C(=O)N(Cc4ccc(N5CCC5=O)cc4)c4ccccc43)[C@@H]2C)cc1", "composite z-score": 1.1},
      {"smiles": "[N-]=[N+]=NCc1ccccc1[C@@H]1OC(c2ccc(OCCCO)cc2)=N[C@]1(Cc1ccccc1N=[N+]=[N-])C(=O)NCCN1CCOCC1", "composite z-score": 1.06},
      {"smiles": "O=C1C[C@@](C(=O)NCC(F)(F)F)(c2ccc([N+](=O)[O-])cc2)[C@@H](c2ccc(CO)cc2)N1CC12CC3CC(CC(C3)C1)C2", "composite z-score": 0.406}
    ]},
    {"biological_target": "Torsin-1A (Homo sapiens) (UniProt O14656)", "experiment": "small-molecule binders of mutant TOR1A in lysate, primary screen, cell lysate, small-molecule microarray, COS7 lysate, 635/667 nm fluorescence (AID 1150);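 note: score pools 667 nm emission and signal to noise measuring lysate protein binding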", "details": "COS7 hTOR1A mutant lysate, 635 nm fluorescence, higher = more signal", "values": [
      {"smiles": "C=CCC(OC(C)=O)[C@@H]1[C@@H](N(Cc2cc3ccccc3o2)C(=O)c2ccc(-c3ccccc3)cc2)c2cc(OCCCO)ccc2N1C(=O)Cc1ccc(OC)cc1", "note": "(some centres not stated)", "composite z-score": -0.324},
      {"smiles": "COCC(=C=CC[C@@H](O)c1ccc(OCCO)cc1)CCO", "composite z-score": 0.966},
      {"smiles": "CC(C)(C)OC(=O)CC[C@]12N=C(c3ccc(OCCCO)cc3)O[C@H]1c1ccccc1N(Cc1ccccc1)C2=O", "composite z-score": 1.63},
      {"smiles": "O=C1OCCC/C=C\\[C@H]2OC34C=CCN(c5ccc6ccccc6c5)C(=O)[C@H]3N(CCCO)C(=O)[C@@H]4C12", "note": "(some centres not stated)", "composite z-score": -1.1},
      {"smiles": "C=C/C=C/[C@@H]1C(=C)CN([C@@H](Cc2ccccc2)C(=O)OC)[C@H]1[C@@H](O)Cc1ccccc1", "composite z-score": 0.795},
      {"smiles": "O=C1NC(=O)C2C1C=CC(C(O)c1ccccn1)N2Nc1ccc(Cl)cc1Cl", "note": "(configuration not stated)", "composite z-score": 0.175},
      {"smiles": "CC(C)C[C@@H]1NC(=O)CNC(=O)[C@@]23C(=O)N[C@@H](Cc4ccccc4)C2[C@H](C)[C@@]2(C)O[C@H]2C3/C=C/C/C=C\\CNC1=O", "note": "(some centres not stated)", "composite z-score": -0.134},
      {"smiles": "CCOC(=O)C1=C[C@@H](c2ccccc2)N(S(=O)(=O)c2ccc(C)cc2)[C@H]1c1ccccc1", "composite z-score": 0.176},
      {"smiles": "[N-]=[N+]=NCc1ccccc1C[C@]1(C(=O)N2CCOCC2)COC(c2ccc(OCCCO)cc2)=N1", "composite z-score": 1.56},
      {"smiles": "COCCOC(=O)N1C(=O)[C@@]2(c3cc(C#Cc4ccc(OC)cc4)ccc31)[C@H](C(=O)NC[C@H](O)c1ccccc1)[C@H]1C(=O)O[C@H](c3ccccc3)[C@H](c3ccccc3)N1[C@@H]2c1ccc(OCCO)cc1", "composite z-score": 0.963},
      {"smiles": "COCCOC(=O)N1C(=O)[C@@]2(c3cc(C#CCC(C(=O)OC)C(=O)OC)ccc31)[C@H](c1ccc(OCCO)cc1)N1[C@H](c3ccccc3)[C@H](c3ccccc3)OC(=O)[C@H]1[C@@H]2C(=O)Nc1nc2ccccc2s1", "composite z-score": 0.264},
      {"smiles": "COCCOC(=O)N1C(=O)[C@@]2(c3cc(C#CCNC(N)=O)ccc31)[C@H](c1ccc(O)cc1)N1[C@H](c3ccccc3)[C@H](c3ccccc3)OC(=O)[C@H]1[C@@H]2C(=O)N1CCN(c2ncccn2)CC1", "composite z-score": 0.747},
      {"smiles": "COc1cc(C(O)C2C=CC3C(=O)N(Cc4ccccc4)C(=O)C3N2n2cnnc2)cc(OC)c1OC", "note": "(configuration not stated)", "composite z-score": 0.671},
      {"smiles": "CCCCC=C[C@@H](NC(=O)c1ccccc1)c1ccccc1", "composite z-score": 0.0135},
      {"smiles": "COc1ccc([Si](C)(C)[C@@H]2[C@@H](CC(=O)N3Cc4ccccc4C[C@H]3CO)O[C@]3(C(=O)N(c4ccccc4)c4ccccc43)[C@H]2C)cc1", "composite z-score": 0.871},
      {"smiles": "CCOC(=O)C1=CCC(c2ccccc2)N(S(=O)(=O)c2ccc([N+](=O)[O-])cc2)C1", "note": "(configuration not stated)", "composite z-score": 0.458},
      {"smiles": "[N-]=[N+]=NCc1ccccc1[C@@H]1OC(c2ccc(OCCCO)cc2)=N[C@]1(Cc1ccccc1N=[N+]=[N-])C(=O)N1CCCCC1", "composite z-score": 1.31},
      {"smiles": "C=CCN1C(=O)[C@]2(O[C@H](CCO)[C@@H]([Si](C)(C)c3ccc(OC)cc3)[C@@H]2C)c2cc(N3C(=O)COc4ccccc43)ccc21", "composite z-score": 0.072},
      {"smiles": "COCCCNC(=O)[C@@]1(c2ccc([N+](=O)[O-])cc2)CC(=O)N(CC23CC4CC(CC(C4)C2)C3)[C@@H]1c1ccc(CO)cc1I", "composite z-score": 0.0661},
      {"smiles": "CC(C)OC(=O)CC(=O)CC(O)c1ccc([N+](=O)[O-])cc1", "note": "(configuration not stated)", "composite z-score": 0.113},
      {"smiles": "CCOC(=O)C1=CCC(c2ccco2)N(S(=O)(=O)c2ccc(C)cc2)C1", "note": "(configuration not stated)", "composite z-score": 1.24}
    ]}
  ]
}
